Source: PubChem (several laboratories)
Sampled rows, rich in hits. Any-hit rate of the full collection: about 4.6%.
NR3A LBD binder – modulates the human NR3A ligand-binding domain; AID 1259313; Tm shift relative to glycine control, % at 25 µM; NR3A LBD differential scanning fluorimetry, Tm shift; 0% = protein alone, 100% = glycine-bound protein; 2.5% of 340,000 active;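 active = melting temperature shift of at least 10% of the positive control shift, at one fixed dose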
ADAM17 inh – inhibits human ADAM17; P78536; recombinant ADAM17, EDANS/DABCYL FRET peptide cleavage; inhibition, % at 6.95 µM; 0.83% of 370,000 active;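 active = inhibition above the mean of compounds lying between control limits plus 3 SD, set per campaign, cut at about 8.5% in these data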
ADAM10 inh – inhibits human ADAM10 | O14672 | recombinant ADAM10, EDANS/DABCYL FRET peptide cleavage, 3 h | inhibition, % at 7 µM | 0.62% of 370,000 active;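 active = inhibition above a per-campaign cutoff equal to the mean of compounds falling between control-based bounds plus 3 SD, cut at about 20% in these data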
Target sequence (O14672 214-748 limits assumed): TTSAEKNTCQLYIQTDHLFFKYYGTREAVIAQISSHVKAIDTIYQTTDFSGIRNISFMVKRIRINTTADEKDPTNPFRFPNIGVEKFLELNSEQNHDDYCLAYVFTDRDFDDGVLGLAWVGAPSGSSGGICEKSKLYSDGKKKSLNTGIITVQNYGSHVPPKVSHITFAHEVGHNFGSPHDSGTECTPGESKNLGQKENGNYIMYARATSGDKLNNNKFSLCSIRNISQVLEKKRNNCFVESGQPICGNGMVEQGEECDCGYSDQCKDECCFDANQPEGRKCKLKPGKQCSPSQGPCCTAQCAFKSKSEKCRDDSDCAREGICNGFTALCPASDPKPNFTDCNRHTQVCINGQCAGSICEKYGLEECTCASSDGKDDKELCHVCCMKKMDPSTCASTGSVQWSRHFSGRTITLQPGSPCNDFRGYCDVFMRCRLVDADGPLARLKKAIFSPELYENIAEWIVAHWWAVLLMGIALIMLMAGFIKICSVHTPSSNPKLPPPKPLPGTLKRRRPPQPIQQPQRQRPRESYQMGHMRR
KLK7 zymogen act – activates the human kallikrein-7 zymogen | purified proKLK7, EDANS-DABCYL substrate fluorescence; 100% is mature enzyme control, 0% vehicle | activation, % at 7 µM | 0.9% of 370,000 active;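 active = activation above the mean of all tested compounds plus 3 SD, computed per campaign excluding outliers beyond control limits, cut at about 13% in these data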
FAS-TE inh – inhibitors of human fatty acid synthase thioesterase domain. P49327. recombinant FAS-TE, OMFH fluorogenic substrate, fluorescence endpoint. inhibition, % at 15 µM. 0.67% of 360,000 active;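 active = compounds whose normalised, plate-corrected inhibition of enzyme fluorescence in the single-dose primary screen is 50% or more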
Each line names hits and unclear results; the compound was inactive in the other large screens.

Cc1cc(C)cc(NC(=O)NC2CCN(S(=O)(=O)c3ccc(F)cc3)CC2)c1	none (no result: NR3A LBD binder, FAS-TE inh)
O=C(NC(=S)Nc1nc(-c2ccccc2)cs1)c1cccs1	NR3A LBD binder 28
Cc1cc(NC(=O)/C=C/c2ccco2)ccc1NC(=O)c1ccccc1	none
C=CCN(Cc1ccc2c(c1)OCO2)C(C#Cc1ccccc1)c1ccccc1C(F)(F)F (centres undefined)	none (no result: NR3A LBD binder, FAS-TE inh)
CC(=O)c1ccc(NC(=S)N(C)C2CCN(C)CC2)cc1	NR3A LBD binder 20
S=C(NNC(=S)Nc1ccccc1)Nc1ccccc1	NR3A LBD binder 35
NC(=O)c1ccc(NS(=O)(=O)c2ccc3ccccc3c2)cc1	NR3A LBD binder 12
Cc1ccc(Oc2ccc(Cl)cc2N)cc1	none
O=C(CSc1nnc(-c2ccc(Cl)cc2)n1-c1ccc(Cl)cc1)N/N=C/c1ccccc1C(=O)O	none (no result: ADAM17 inh, ADAM10 inh, KLK7 zymogen act, FAS-TE inh)
COc1ccc(NC(=O)Nc2cccc(C(F)(F)F)c2)cn1	NR3A LBD binder 26
COc1ccc(NC(=O)c2ccc(NCCCN3CCOCC3)c([N+](=O)[O-])c2)cc1	NR3A LBD binder 14
Oc1ccc(-c2csc(Nc3ccccn3)n2)cc1O	NR3A LBD binder 33.4
COc1cccc(C(=O)NCCCNc2nc3cc(C)cc(C)c3cc2C#N)c1	none (no result: NR3A LBD binder)
CC(=O)c1ccc(NC(=O)Nc2ccccc2)cc1	NR3A LBD binder 27.3
C=CCc1cccc(C=NNC(=O)c2ccco2)c1O	none (no result: NR3A LBD binder, FAS-TE inh)
COC(=O)[C@]12C[C@H](CC(=O)NCc3ccccc3)C(=O)N(CCc3ccc(OC)c(OC)c3)C1=C[C@H](C1CCCC1)O[C@@H]2C	none (no result: NR3A LBD binder, FAS-TE inh)
COC(=O)c1ccccc1CSc1nsc(/C=C/N(C)C)c1C#N	NR3A LBD binder 16 (no result: ADAM17 inh, ADAM10 inh, KLK7 zymogen act)
O=C(NCc1ccc2c(c1)OCO2)c1cc(-c2cc(Cl)ccc2O)n[nH]1	NR3A LBD binder 11
CC(=O)NC(NC(=S)Nc1ccc(N=Nc2ccccc2)cc1)C(Cl)(Cl)Cl (centres undefined)	NR3A LBD binder 13
O=C(NCCCl)Nc1cccc(Br)c1	none
Cc1ccc(Nc2nc(-c3cccs3)cs2)nc1	NR3A LBD binder 24.2
COc1ccccc1C(=O)N1CCN(C(=O)[C@H]2O[C@@H](n3cnc(C(N)=O)n3)[C@H](O)[C@@H]2O)CC1	none (no result: NR3A LBD binder, FAS-TE inh)
Cc1cccc(-n2c(-c3csc(C(C)C)c3)n[nH]c2=S)c1	none
Cc1ccc(NC(=O)CN2C(=O)NC(Cc3ccccc3)C2=O)cc1Cl (centres undefined)	NR3A LBD binder 15
Nc1[nH]c(=O)[nH]c(=O)c1N=Nc1cccc(Cl)c1	NR3A LBD binder 16
O=C(O)c1ccc(NS(=O)(=O)c2ccc(C(=O)Nc3ccccc3)cc2)cc1	NR3A LBD binder 17
CC(=O)Nc1ccc(NC(=O)CN2CCN(c3cccc(C(F)(F)F)c3)CC2)cc1	none (no result: ADAM17 inh, ADAM10 inh, KLK7 zymogen act)
c1ccc(-c2cc(-c3ccccc3)on2)cc1	NR3A LBD binder 30
COC(=O)c1ccc(C)c(NC(=O)CCSc2ccc(Cl)cc2)c1	NR3A LBD binder 31
O=C(Nc1ccccc1)Nc1ccc2c(c1)CCC2	NR3A LBD binder 11
Cc1ccccc1-c1noc(-c2ccc(Cl)cc2)n1	none
COc1ccc(Cl)cc1NC(=O)c1cc(-c2ccccc2O)n[nH]1	NR3A LBD binder 24
CN(C)c1ccc(/C=N/NC(=O)C2COc3ccccc3O2)o1 (centres undefined)	none
CC12CCC3c4ccc(OCCCO)c([N+](=O)[O-])c4CCC3C1CCC2=O (centres undefined)	none (no result: NR3A LBD binder, FAS-TE inh)
CCCC/C=C1/[C@H](c2ccc(Cl)cc2)N(Cc2ccc3c(c2)OCO3)C2=N[C@H](c3ccccc3)CC(=O)N21	none (no result: NR3A LBD binder, FAS-TE inh)
CCCCCCc1c(O)c2ccccc2[nH]c1=O	none
CC(C)(C)C(=O)CN1CCN(S(=O)(=O)c2ccc(F)cc2)CC1	NR3A LBD binder 12
Cc1ccccc1Cn1cc(CN2[C@H](Cc3ccccc3)COc3cc(Br)ccc3S2(=O)=O)nn1	none (no result: NR3A LBD binder, FAS-TE inh)
COC(=O)[C@]12C[C@H](CC(=O)NCCC(C)C)C(=O)N(Cc3ccc4c(c3)OCO4)C1=C[C@H](C(C)C)O[C@@H]2C1CC1	none (no result: NR3A LBD binder, FAS-TE inh)
COc1ccc(O)c(/C=C2/SC(=S)N(Cc3ccccc3)C2=O)c1	NR3A LBD binder 15.6
Nn1c(SCc2ccc([N+](=O)[O-])cc2)nnc1-c1cc(-c2ccccc2)n[nH]1	none (no result: NR3A LBD binder, FAS-TE inh)
O=S1(=O)N[C@@H](Cc2ccccc2)COc2cccc(NCCO)c21	none (no result: NR3A LBD binder, FAS-TE inh)
Cc1[nH]c2ccccc2c1/C=N/NC(=O)c1cccc(Br)c1	NR3A LBD binder 16 (no result: ADAM17 inh, ADAM10 inh, KLK7 zymogen act)
O=C(Cn1nnc2ccccc2c1=O)NCCc1ccc(Cl)cc1Cl	none
Cc1ccc2nc(NC(=O)c3ccc(Cl)s3)sc2c1	NR3A LBD binder 20
O=C(NCCOc1ccccc1)c1ncn[nH]1	NR3A LBD binder 10
